Laboratory results as given in the supplement of paper PMC10042075.
Values joined by “and” are separate entries in the source; they are usually repeats but may differ in a detail not shown here. Equal entries are not always repeated. Structures can show the parent of a compound that is named as a salt.

These compounds were tested on LASCPC-01 (assay: cell viability relative to DMSO control (fraction); higher = less growth inhibition (more viable cells)). Conditions: 2 µM; 72 h.
Description: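 High-throughput single-dose screen in the LASCPC-01 NEPC cell line in 384-well plates. Cells were treated with each compound at 2 µM for 72 h, and viability was read by CellTiter-Glo luminescence. Values are normalised to the DMSO control (compound/DMSO) from three replicates; only the 5-HT-related subset of the 7315-compound library is given.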

Point of comparison: `COc1ccc2cccc(CCNC(C)=O)c2c1` [Agomelatine], cell viability 1.07. Against it:
- CNCCC(Oc1ccc(C(F)(F)F)cc1)c1ccccc1 (stereo not given) [Fluoxetine HCl] — lower, 1.02
- NCCCCCNCC12CC3CC(CC(C3)C1)C2 [IEM 1754 dihydrobroMide] — lower, 0.808
- CN(C)CCc1c[nH]c2ccc(CS(=O)(=O)N3CCCC3)cc12 [Almotriptan Malate] — lower, 0.818
- COc1ccccc1N1CCN(CCN(C(=O)c2ccc(F)cc2)c2ccccn2)CC1 [p-MPPF dihydrochloride] — lower, 0.362
- Cn1cc(C(=O)[C@@H]2CCc3[nH]cnc3C2)c2ccccc21 [Ramosetron] — higher, 1.08
- CC1(C)C(=O)N(CCN2CCC(C(=O)c3ccc(F)cc3)CC2)c2ccccc21 [LY-310,762 hydrochloride] — lower, 0.89
- Cc1ncc(CO)c(CO)c1O [Metadoxine] — higher, 1.13
- Cc1cc2c(cc1Cl)N(C(=O)Nc1ccc(Oc3cccnc3C)nc1)CC2 — lower, 0.0538
- CN(C)CC(c1ccc(O)cc1)C1(O)CCCCC1 (stereo not given) [Desvenlafaxine Succinate] — lower, 0.883
- CN1CCC(=C2c3ccccc3C=Cc3ccccc32)CC1 [Cyproheptadine hydrochloride] — higher, 1.14
- O=c1[nH]c2ccccc2n1CCN1CCN(c2cccc(C(F)(F)F)c2)CC1 [Flibanserin] — lower, 1.02
- CN(C)CC(c1ccc(O)cc1)C1(O)CCCCC1 (stereo not given) [Desvenlafaxine] — lower, 1
- COc1cc2c(cc1OC)[C@@H]1Cc3ccc(OC)c(OC)c3CN1CC2 [Rotundine] — lower, 1.05
- CN(C)C(=O)N[C@H]1CC[C@H](CCN2CCN(c3cccc(Cl)c3Cl)CC2)CC1 [Cariprazine] — lower, 0.892
- N=C(N)NC(=N)Nc1ccccc1 [Phenylbiguanide] — lower, 0.637
- CN1CCC(c2c[nH]c3ccc(NC(=O)c4ccc(F)cc4)cc23)CC1 — lower, 0.954
- COc1ccccc1N1CCN(CCN2C(=O)CC3(CCCC3)CC2=O)CC1 [BMY 7378 dihydrochloride] — the same, 1.07
- CN1CCN2c3ccccc3Cc3ccccc3C2C1 (stereo not given) [Mianserin hydrochloride] — lower, 1.04
- Cc1ccc(Sc2ccccc2N2CCNCC2)c(C)c1 — lower, 1.01
- COc1ccc(NC(=O)c2ccc(-c3ccc(-c4noc(C)n4)cc3C)cc2)cc1N1CCN(C)CC1 — lower, 0.512
- COc1cccc([C@H](O)C2CCN(CCc3ccc(F)cc3)CC2)c1OC [Volinanserin] — lower, 1.06
- CN1CCC[C@@H]1Cc1c[nH]c2ccc(CCS(=O)(=O)c3ccccc3)cc12 [Eletriptan hydrobromide] — higher, 1.21
- CN1CCN(C2=Nc3cc(Cl)ccc3Nc3ccccc32)CC1 [Clozapine] — higher, 1.24
- CN(C)CC[C@@H](c1ccc(Cl)cc1)c1ccccn1 [Dexchlorpheniramine Maleate] — lower, 0.891
- Cc1nc2ccccn2c(=O)c1CCN1CCC(C(=O)c2ccc(F)cc2)CC1 [Pirenperone] — lower, 0.645
- CNS(=O)(=O)CCc1ccc2[nH]cc(C3CCN(C)CC3)c2c1 [Naratriptan] — lower, 1.03
- CC(N)C(=O)OC(C)(C)Cc1ccc(Cl)cc1 (stereo not given) [Alaproclate hydrochloride] — higher, 1.13
- Cc1cc(NC(=O)Nc2ccc3c(ccn3C)c2)sn1 — lower, 0.944
- COc1cccc(CCc2ccccc2OCC(CN(C)C)OC(=O)CCC(=O)O)c1 (stereo not given) [Sarpogrelate hydrochloride] — higher, 1.09
- N#Cc1ccc2[nH]cc(CCCCN3CCN(c4ccc5oc(C(N)=O)cc5c4)CC3)c2c1 [Vilazodone HCl] — lower, 0.916
- CN(C)CCC=C1c2ccccc2C=Cc2ccccc21 [Cyclobenzaprine hydrochloride] — lower, 0.947
- CCOc1cc(N)c(Cl)cc1C(=O)NCC1CN(Cc2ccc(F)cc2)CCO1 (stereo not given) [Mosapride Citrate] — lower, 0.912
- O=C1[C@@H]2[C@H]3CC[C@H](C3)[C@@H]2C(=O)N1C[C@@H]1CCCC[C@H]1CN1CCN(c2nsc3ccccc23)CC1 [Lurasidone hydrochloride] — lower, 0.876
- CNc1nn2c(C)c(N(C)C)c(C)nc2c1S(=O)(=O)c1ccccc1 — lower, 0.978
- NCCc1c[nH]cn1 [Histamine] — the same, 1.07
- NC(N)=NC(N)=Nc1ccccc1 [1-Phenylbiguanide] — lower, 0.991
- CN[C@H]1CC[C@@H](c2ccc(Cl)c(Cl)c2)c2ccccc21 [Sertraline hydrochloride] — lower, 0.958
- N#Cc1cc(CN2CCC(Nc3ncnc4sc(Cl)cc34)CC2)ccc1F — lower, 0.875

With `COc1ccc(NS(=O)(=O)c2sc3ccc(Cl)cc3c2C)cc1N1CCNCC1` the cell viability was 1.09 and 0.772.
